According to the supplement of paper PMC12494721:
Counter-ions that a name gives are not always drawn.

Legend:
Settings in all cases: 20 µM; incubation time: 27 h, anaerobic, 37 °C;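 for the amine columns active = adjusted P below 0.05 in both replicates with a change the same way and a mean fold change under 0.8 or over 1.25; inactive = the rest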
[1] = test system: Clostridium sporogenes DSM 1664; assay: growth (OD595) fold change vs plate DMSO controls (fold change (ratio)); higher = more growth
Summary of the method: (§1)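 Anaerobic 27 h, 37 °C mGAM 96-well cultures were shaken, then read for absorbance at 595 nm. Values were blank-subtracted and corrected for compound background using 20 µM compound solutions in water. A calibration factor of 5 converted them to OD. Growth is the fold change versus the median of plate DMSO controls. Fold changes above 1.5 were set to NA, and values are the mean of 2 biological replicates.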

Escherichia coli IAI1 [2] = assay: as above
Summary of the method: as §1

[3] = test system: Klebsiella aerogenes DSM 30053; assay: as above
Summary of the method: as §1

[4] = test system: Ruminococcus gnavus DSM 108212; assay: as above
Summary of the method: as §1

[5] = test system: Klebsiella aerogenes DSM 30053; assay: fold change of Histamine concentration vs plate DMSO controls (fold change (ratio)); higher = more amine produced, active = hit call of the paper (significant change in both replicates, either direction)
Summary of the method: (§2)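 Amines were quantified by LC–triple-quadrupole MS in dynamic MRM mode against external calibration curves, with drift correction within each batch. The samples were whole anaerobic mGAM cultures of four gut bacterial strains, grown for 27 h at 37 °C in 80 µL wells and extracted with cold acetonitrile/methanol with 0.1% formic acid, then centrifuged. Values are reported as fold change over DMSO controls on the same plate. The mean of 2 biological replicates is given.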

[6] = test system: Clostridium sporogenes DSM 1664; assay: fold change of Tryptamine concentration vs plate DMSO controls (fold change (ratio)); higher = more amine produced, active = hit call of the paper (significant change in both replicates, either direction)
Summary of the method: as §2

[7] = test system: Ruminococcus gnavus DSM 108212; assay: as above
Summary of the method: as §2

Escherichia coli IAI1 [8] = assay: fold change of Putrescine concentration vs plate DMSO controls (fold change (ratio)); higher = more amine produced, active = hit call of the paper (significant change in both replicates, either direction)
Summary of the method: as §2

[9] = test system: Klebsiella aerogenes DSM 30053; assay: as above
Summary of the method: as §2

Escherichia coli IAI1 [10] = assay: fold change of Cadaverine concentration vs plate DMSO controls (fold change (ratio)); higher = more amine produced, active = hit call of the paper (significant change in both replicates, either direction)
Summary of the method: as §2

[11] = test system: Klebsiella aerogenes DSM 30053; assay: as above
Summary of the method: as §2

[12] = test system: Ruminococcus gnavus DSM 108212; assay: fold change of 2-Phenylethylamine concentration vs plate DMSO controls (fold change (ratio)); higher = more amine produced, active = hit call of the paper (significant change in both replicates, either direction)
Summary of the method: as §2

| Structure (SMILES) | growth [1] | growth (Escherichia coli IAI1 [2]) | growth [3] | growth [4] | fold change of Histamine concentration [5] | fold change of Tryptamine concentration [6] | fold change of Tryptamine concentration [7] | fold change of Putrescine concentration (Escherichia coli IAI1 [8]) | fold change of Putrescine concentration [9] | fold change of Cadaverine concentration (Escherichia coli IAI1 [10]) | fold change of Cadaverine concentration [11] | fold change of 2-Phenylethylamine concentration [12] |
| --- | --- | --- | --- | --- | --- | --- | --- | --- | --- | --- | --- | --- |
| OC(Cn1cncn1)(c1ccc(F)cc1)c1ccccc1F (centres undefined) | 1.15 | 1.06 | 1.01 | 0.99 | 1.01 (inactive) | 0.985 (inactive) | 0.984 (inactive) | 1.03 (inactive) | 1.02 (inactive) | 1.03 (inactive) | 0.992 (inactive) | 0.948 (inactive) |
| C[C@@H]1[C@@H](c2ccc(Cl)cc2)SC(=O)N1C(=O)NC1CCCCC1 | 1.01 | 1.08 | 1.07 | 1 | 0.918 (inactive) | 0.989 (inactive) | 0.913 (inactive) | 0.955 (inactive) | 1.03 (inactive) | 0.972 (inactive) | 1.02 (inactive) | 0.882 (inactive) |
| OCC(O)CCl (racemic) | 0.938 | 1.02 | 0.97 | 0.97 | 1.01 (inactive) | 1.11 (inactive) | 1.08 (inactive) | 0.975 (inactive) | 0.959 (inactive) | 0.891 (inactive) | 1 (inactive) | 1.18 (inactive) |
| N#C/N=C1\SCCN1Cc1ccc(Cl)nc1 | 1.01 | 0.969 | 0.996 | 1 | 0.995 (inactive) | 1 (inactive) | 1 (inactive) | 1.04 (inactive) | 0.994 (inactive) | 0.991 (inactive) | 1 (inactive) | 1.03 (inactive) |
| CCC(=O)Nc1ccc(Cl)c(Cl)c1 | 0.942 | 0.949 | 0.942 | 1.01 | 1.11 (inactive) | 0.963 (inactive) | 1.02 (inactive) | 1.01 (inactive) | 0.863 (inactive) | 0.929 (inactive) | 1.16 (inactive) | 1.13 (inactive) |
| CNC(=O)Oc1cccc2ccccc12 | 1.12 | 0.98 | 1 | 0.969 | 0.989 (inactive) | 0.933 (inactive) | 0.989 (inactive) | 1.06 (inactive) | 1.01 (inactive) | 0.965 (inactive) | 1.01 (inactive) | 0.97 (inactive) |
| O=[N+]([O-])O[C@@H]1CO[C@H]2[C@@H]1OC[C@@H]2O [Isosorbide mononitrate] | 0.988 | 0.984 | 1.07 | 1.31 | 0.975 (inactive) | 0.938 (inactive) | 0.984 (inactive) | 0.959 (inactive) | 1.05 (inactive) | 0.975 (inactive) | 1.04 (inactive) | 0.946 (inactive) |
| Cc1cc(C(F)(C(F)(F)F)C(F)(F)F)ccc1NC(=O)c1cccc(I)c1C(=O)NC(C)(C)CS(C)(=O)=O | 1.23 | 0.991 | 1.02 | 0.917 | 1 (inactive) | 0.921 (inactive) | 0.939 (inactive) | 0.989 (inactive) | 1 (inactive) | 1 (inactive) | 0.987 (inactive) | 0.908 (inactive) |
| c1ccc2c(c1)Nc1ccccc1S2 [Phenothiazine] | 1.09 | 0.906 | 0.937 | 1.02 | 0.931 (inactive) | 0.995 (inactive) | 1.01 (inactive) | 0.944 (inactive) | 0.953 (inactive) | 1.03 (inactive) | 0.973 (inactive) | 0.974 (inactive) |
| CC(=O)OCC1=C(C(=O)O)N2C(=O)[C@@H](N)[C@H]2SC1 [Cephalosporanic acid, 7-amino] | 1.05 | 1.05 | 0.979 | 0.924 | 1.07 (inactive) | 1.04 (inactive) | 0.949 (inactive) | 1.05 (inactive) | 1.01 (inactive) | 1 (inactive) | 0.985 (inactive) | 0.942 (inactive) |
| CC(C)CC(C)c1sccc1NC(=O)c1cn(C)nc1C(F)(F)F (centres undefined) | 1.03 | 1.05 | 1.01 | 0.961 | 0.988 (inactive) | 0.935 (inactive) | 1.03 (inactive) | 1.05 (inactive) | 1.01 (inactive) | 1 (inactive) | 0.991 (inactive) | 1.03 (inactive) |
| CCCCc1c(C)nc(NCC)nc1OS(=O)(=O)N(C)C | 0.862 | 1.04 | 0.957 | 0.952 | 1.03 (inactive) | 1.06 (inactive) | 0.959 (inactive) | 0.985 (inactive) | 0.995 (inactive) | 1.01 (inactive) | 0.998 (inactive) | 0.996 (inactive) |
| CN1[C@@H]2CC[C@H]1C[C@@H](OC1c3ccccc3CCc3ccccc31)C2 [Deptropine citrate] | 0.826 | 1 | 0.992 | 0.954 | 1.06 (inactive) | 1.17 (inactive) | 0.877 (inactive) | 1.04 (inactive) | 1.02 (inactive) | 1.11 (inactive) | 0.999 (inactive) | 0.928 (inactive) |
| O=P(Oc1ccccc1)(Oc1ccccc1)Oc1ccccc1 [Triphenyl PO4] | 0.98 | 1.03 | 1.02 | 1.04 | 0.998 (inactive) | 1.16 (inactive) | 0.971 (inactive) | 1.01 (inactive) | 0.842 (inactive) | 0.993 (inactive) | 1.14 (inactive) | 0.995 (inactive) |
| CO/C=C(/C(=O)OC)c1ccccc1COc1cccc(C(F)(F)F)n1 | 1.04 | 1.03 | 1.05 | 0.952 | 0.977 (inactive) | 1.02 (inactive) | 0.996 (inactive) | 1.06 (inactive) | 1 (inactive) | 1 (inactive) | 1 (inactive) | 0.98 (inactive) |
| CC(=O)O[C@H]1C[C@H](O[C@H]2[C@@H](O)C[C@H](O[C@H]3[C@@H](O)C[C@H](O[C@H]4CC[C@@]5(C)[C@H](CC[C@@H]6[C@@H]5C[C@@H](O)[C@]5(C)[C@@H](C7=CC(=O)OC7)CC[C@]65O)C4)O[C@@H]3C)O[C@@H]2C)O[C@H](C)[C@H]1O[C@@H]1O[C@H](CO)[C@@H](O)[C@H](O)[C@H]1O [Lanatoside C] | 1.01 | 0.957 | 0.998 | 1.12 | 0.992 (inactive) | 0.962 (inactive) | 1.07 (inactive) | 1.09 (inactive) | 0.991 (inactive) | 1.02 (inactive) | 0.996 (inactive) | 1.1 (inactive) |
| CC(C)N1C(=O)c2ccccc2NS1(=O)=O | 1.02 | 1.03 | 0.992 | 1.17 | 0.978 (inactive) | 0.976 (inactive) | 0.99 (inactive) | 0.969 (inactive) | 0.979 (inactive) | 0.979 (inactive) | 0.987 (inactive) | 1.03 (inactive) |
| CC(C)(C)c1ccc(CSc2cnn(C(C)(C)C)c(=O)c2Cl)cc1 | 0.838 | 0.995 | 1.01 | 1.13 | 1 (inactive) | 1.02 (inactive) | 0.997 (inactive) | 0.97 (inactive) | 1.01 (inactive) | 1.04 (inactive) | 1 (inactive) | 0.948 (inactive) |
| CSc1nc(NC(C)C)nc(NC(C)C)n1 | 0.932 | 1.01 | 1.02 | 0.973 | 0.971 (inactive) | 0.943 (inactive) | 0.955 (inactive) | 0.946 (inactive) | 1.04 (inactive) | 1.01 (inactive) | 1.03 (inactive) | 1 (inactive) |
| CC1=NNC(=O)N(/N=C/c2cccnc2)C1 | 1.04 | 0.951 | 0.97 | 1.03 | 1.03 (inactive) | 1.02 (inactive) | 1.01 (inactive) | 0.906 (inactive) | 0.945 (inactive) | 1.08 (inactive) | 0.99 (inactive) | 1.02 (inactive) |
| Fc1ccc([C@]2(Cn3cncn3)O[C@H]2c2ccccc2Cl)cc1 (racemic) | 0.97 | 1.01 | 0.994 | 1.04 | 0.991 (inactive) | 1.06 (inactive) | 0.967 (inactive) | 0.935 (inactive) | 0.954 (inactive) | 1.03 (inactive) | 0.982 (inactive) | 1.02 (inactive) |
| O=C(CCCN1CCC2(CC1)C(=O)NCN2c1ccccc1)c1ccc(F)cc1 [Spiperone] | 0.864 | 0.96 | 0.968 | 0.921 | 1.01 (inactive) | 0.991 (inactive) | 1.01 (inactive) | 1.02 (inactive) | 1.01 (inactive) | 1.01 (inactive) | 0.998 (inactive) | 1.04 (inactive) |
| CCCC1COC(Cn2cncn2)(c2ccc(Cl)cc2Cl)O1 (centres undefined) | 0.938 | 1.03 | 0.987 | 0.947 | 0.975 (inactive) | 1.04 (inactive) | 1.08 (inactive) | 0.977 (inactive) | 0.946 (inactive) | 0.939 (inactive) | 0.993 (inactive) | 1.17 (inactive) |
| CC1(C)CON(Cc2ccccc2Cl)C1=O | 0.972 | 0.994 | 0.994 | 0.976 | 1.02 (inactive) | 1.02 (inactive) | 1.01 (inactive) | 1.01 (inactive) | 1 (inactive) | 1.02 (inactive) | 0.986 (inactive) | 0.993 (inactive) |
| CC(C)N(C(=O)COc1nnc(C(F)(F)F)s1)c1ccc(F)cc1 | 0.961 | 0.973 | 1.01 | 0.978 | 1.02 (inactive) | 1.01 (inactive) | 0.886 (inactive) | 1 (inactive) | 1 (inactive) | 1.02 (inactive) | 0.989 (inactive) | 0.832 (inactive) |
| O=P1(N(CCCl)CCCl)NCCCO1 (centres undefined) [Cyclophosphamide] | 0.997 | 1.02 | 0.997 | 1.11 | 1.03 (inactive) | 0.997 (inactive) | 1.02 (inactive) | 1.01 (inactive) | 1.01 (inactive) | 1.02 (inactive) | 0.999 (inactive) | 1.03 (inactive) |
| CC(Cc1ccccc1)NCCC(c1ccccc1)c1ccccc1 (centres undefined) [Prenylamine lactate] | 1.01 | 0.997 | 1 | 1.45 | 0.979 (inactive) | 0.96 (inactive) | 0.913 (inactive) | 1.37 (inactive) | 0.961 (inactive) | 0.657 (active) | 0.987 (inactive) | 0.983 (inactive) |
